Screening results: PubChem, National Center for Advancing Translational Sciences (NCATS)
The list is not random: actives were taken first. Their share in the collection is about 0.62%.
gsp ag = qHTS for Agonist of gsp, the Etiologic Mutation Responsible for Fibrous Dysplasia/McCune-Albright Syndrome: qHTS. gsp mutant cells, cAMP HTRF, 30 min. Potency, µM (series often up to 76.9 µM), for inactives: at the highest dose activation (cAMP increase), actives largely listed as activators. 340,000 compounds, 0.13% hits. AID 624287, 2012; active means well fitted activation curve with a large enough effect; inconclusive means small, poorly fitted or top-dose-only effect, or another doubt; inactive means no such curve, though single readings can be large or run the other way; cell line not stated here;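 further: phosphodiesterase inhibitor Ro 20-1724 added with compounds to block cAMP breakdown; nearly all actives have a fitted effect of over 60% in size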
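Cells stably selected in G418 were plated at 2000/well, grown 16-24 hr, then given compounds in DMSO with the PDE inhibitor […] (300 uM solution added) for 30 min at 37C; cAMP was read by HTRF.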
gsp antag = qHTS for Antagonists of gsp, the Etiologic Mutation Responsible for Fibrous Dysplasia/McCune-Albright Syndrome: qHTS; Potency, µM (highest dose often 76.9 µM), for the others: at the top dose activity change, negative = inhibition, usual class: inhibitors; gsp-mutant cells, cAMP HTRF, 30 min; AID 624288, 2012; 340,000 compounds, 0.4% hits; calls by dose curve; cell line not stated here;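 further: intracellular cAMP measured with PDE inhibitor Ro 20-1724 present during compound exposure; on the % scale 0 is the no-effect control and ±100 the full control effect; nearly all actives have a fitted effect of over 65% in size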
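HTRF cAMP read-out (cAMP-d2 plus anti-cAMP antibody-K in lysis buffer, 30 min RT). Before lysis, cells are exposed to compounds with […] for 30 min at 37C in DPBS containing Ca/Mg, BSA and Tween 20.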
Chronic BCR inh = qHTS Assay to Find Inhibitors of Chronic Active B-Cell Receptor Signaling | Potency, µM (highest dose often 46.1 µM), for inactives: top-dose activity change, negative = inhibition, usual class: inhibitors | ABC-DLBCL IkBa-CBG/CBR reporter, luminescence ratio, 4 h | 340,000 compounds, 0.05% hits; active means well fitted inhibition curve with a large enough effect in the signal ratio, with a control signal flat, not every such curve was filed as active; inconclusive means small, poorly fitted or top-dose-only effect, or effect the other way, or a change in a side signal; the % refers to the signal ratio;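 further: plate controls were basal doxycycline-induced cells for no effect and cells given 10 µM MG132 for full effect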
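Doxycycline induced both beetle luciferases in TMD8 lymphoma cells; IKK-driven degradation limits the IkappaBalpha-fused green signal, while red luminescence normalises for cell number and nonspecific effects. Compounds tested up to 46 uM, 4 hrs.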
MBNL1-CUG inh = qHTS Assay for Inhibitors of MBNL1-poly(CUG) RNA binding | Muscleblind-like protein 1 (Homo sapiens), Q9NR56 | 280,000 compounds, 0.036% hits | AID 2675, 2010 | TR-FRET MBNL1-His/biotin-(CUG)12 binding, 665/545 ratio | Potency, µM (highest dose often 57.5 µM), inactives show top-dose activity change, negative = inhibition, most hits filed as inhibitors; active means well fitted inhibition curve with a large enough effect in the signal ratio, with a control signal flat, not every such curve was filed as active; inconclusive means small, poorly fitted or top-dose-only effect, or effect the other way, or a change in a side signal; inactive means no such curve, though single readings can be large or run the other way; the % refers to the signal ratio; further: on the % scale 0 is the no-effect control and ±100 the full control effect
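Ratiometric TR-FRET (665 over 545 nm, excitation 340 nm) tracks disruption of MBNL1-His/biotin-(CUG)12 complex after 60 min at room temperature, with compounds at 92 nM to 58 uM final.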
S-ASM inh = Inhibitors of Secretory Acid Sphingomyelinase (S-ASM): qHTS | placental ASM, HMU-PC fluorogenic substrate, 60 min | 340,000 compounds, 0.006% hits | Sphingomyelin phosphodiesterase (Homo sapiens), P17405 | Potency, µM (doses to about 57.5 µM), inactives show top-dose activity change, negative = inhibition, usual class: inhibitors; active means well fitted inhibition curve with a large enough effect; inconclusive means small, poorly fitted or top-dose-only effect; inactive means no such curve, though single readings can be large or run the other way
Target sequence (P17405 47-631 limits assumed): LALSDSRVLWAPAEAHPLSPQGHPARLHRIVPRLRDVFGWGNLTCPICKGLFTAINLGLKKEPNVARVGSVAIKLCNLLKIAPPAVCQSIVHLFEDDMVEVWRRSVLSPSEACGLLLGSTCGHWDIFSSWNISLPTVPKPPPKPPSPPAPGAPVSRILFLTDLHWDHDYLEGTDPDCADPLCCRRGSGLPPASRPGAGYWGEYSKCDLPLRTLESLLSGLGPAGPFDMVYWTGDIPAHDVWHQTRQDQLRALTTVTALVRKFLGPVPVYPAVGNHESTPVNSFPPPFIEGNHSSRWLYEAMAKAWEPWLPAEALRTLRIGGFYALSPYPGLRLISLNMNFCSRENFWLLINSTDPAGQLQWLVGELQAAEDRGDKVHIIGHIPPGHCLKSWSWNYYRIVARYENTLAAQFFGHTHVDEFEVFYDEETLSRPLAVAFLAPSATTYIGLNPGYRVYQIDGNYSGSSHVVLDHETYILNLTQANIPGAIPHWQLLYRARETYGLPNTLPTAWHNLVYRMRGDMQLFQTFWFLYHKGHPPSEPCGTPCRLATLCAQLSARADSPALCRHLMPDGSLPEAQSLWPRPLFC
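qHTS format. ASM enzyme prepared from human placenta hydrolyses the fluorogenic substrate HMU-PC0 (9 uM final) over 60 min at 37 °C after a 10 min compound preincubation.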
* hit, by the source's call; [ ] = dose if it differs, or a comment. Potency means the concentration at half of the fitted maximal effect.

For Cc1nn(C)c(C)c1CN(C)S(=O)(=O)c1ccc2ccccc2c1 the results were gsp ag 9.3%, gsp antag 14.1µM*, Chronic BCR inh -18.4%, MBNL1-CUG inh 2.2% and S-ASM inh -2.5%.
N#Cc1cc2c(=O)n3ccccc3nc2n(CCN2CCOCC2)c1=O was read as Chronic BCR inh 2.7% and MBNL1-CUG inh 10.2%.
CCCSc1nc(C)c(C(C)=O)cc1C#N was read as gsp ag -22.7%, gsp antag -11.5%, Chronic BCR inh 18.4µM*, MBNL1-CUG inh -5.5% and S-ASM inh -1.0%.
`COc1ccc(-n2cc3c(-c4cccc(Br)c4)nnc(C)c3n2)cc1` gave gsp ag 27.2%, gsp antag 39.8µM*, Chronic BCR inh inconclusive and S-ASM inh -25.1%.
For CCOC(=O)c1c(NC(=O)C(C)OC(=O)C2=COCCO2)sc2c1CCCC2 (stereo not given) the results were gsp ag -15.6%, gsp antag 22.4µM*, Chronic BCR inh 11.3% and S-ASM inh -6.2%.
COc1ccc(NC(=O)C(=O)NCC2CCCN2S(=O)(=O)c2cc(C)ccc2C)cc1 (stereo not given) was read as gsp ag -3.5%, gsp antag 6.9%, Chronic BCR inh -14.1% and S-ASM inh -3.6%.
`Cc1ccc2[nH]c(O)c(N=NC(=O)c3ccc(NS(=O)(=O)c4cccs4)cc3)c2c1` gave gsp ag -145.0%, gsp antag -33.2%, Chronic BCR inh inconclusive, MBNL1-CUG inh 10.0% and S-ASM inh -1.0%.
For Cc1cc(Br)c2[nH]cc(CCNC(=O)c3ccco3)c2c1 the results were gsp ag -25.4%, gsp antag -15.2%, Chronic BCR inh -1.4%, MBNL1-CUG inh -7.2% and S-ASM inh -1.4%.
`COc1ccc(C(C(=O)NCC2CCCO2)N(Cc2ccccc2)C(=O)CNC(=O)c2ccco2)cc1OC` (stereo not given) gave gsp ag -0.6%[15.4 µM], Chronic BCR inh 3.5%, MBNL1-CUG inh -4.3% and S-ASM inh -3.1%.
`Cc1cc(C)c(C#N)c(SCc2ccccc2)n1` gave gsp ag -18.8%, gsp antag -9.9%, Chronic BCR inh inconclusive, MBNL1-CUG inh -5.0% and S-ASM inh -9.4%.
Screening COc1ccc(NC(=O)C2C3C=CC4(O3)C2C(=O)N(CCN2CCCCC2C)C4C(=O)NC2CCCCC2)cc1 (stereo not given) returned gsp ag 5.2%[15.4 µM], gsp antag 6.9%, Chronic BCR inh 0.4%, MBNL1-CUG inh -0.1% and S-ASM inh 4.0%.
CC(OC(=O)/C(C#N)=C/c1ccco1)C(=O)N(C)c1ccccc1 (stereo not given) was read as gsp ag 4.3%, gsp antag -7.7%, Chronic BCR inh 1.8% and S-ASM inh -3.3%.
For CCCCOc1cccc(C2/C(=C(\O)c3ccc4c(c3)OCCO4)C(=O)C(=O)N2CCN2CCOCC2)c1 (stereo not given) the results were gsp ag 15.8µM*, gsp antag -2.8%, Chronic BCR inh 4.8%, MBNL1-CUG inh 14.2% and S-ASM inh -3.1%.
For CCOC(=O)N1CCN(C(=O)CSCC(=O)Nc2nc(-c3ccc(OC)cc3)cs2)CC1 the results were gsp ag -0.5%, gsp antag 28.2µM*, Chronic BCR inh -11.2%, MBNL1-CUG inh 0.9% and S-ASM inh -1.8%.
O=C(CCCCC(=O)NN=Cc1ccc2c(c1)CCC2)NN=Cc1ccc2c(c1)CCC2 was read as gsp ag -14.2%.
